Measurements as given in the supplement of paper PMC7380943.
± gives the standard deviation of the averaged measurements.

How the values were obtained:
[1] = tested on: CLZ3 (HCA2 human fibroblast dual HR-NHEJ reporter); assay: NHEJ repair efficiency (GFP+ cells) relative to control (log10 fold); higher = more non-homologous end joining; conditions: 5 µM; doxycycline 0.5 ug/mL
[2] = tested on: CLZ3 (HCA2 human fibroblast dual HR-NHEJ reporter); assay: HR repair efficiency (tdTomato+ cells) relative to control (log10 fold); higher = more homologous recombination; conditions: 5 µM; doxycycline 0.5 ug/mL
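For HR repair efficiency (tdTomato+ cells) relative to control in this document: compound given one day before doxycycline, which switches on I-SceI endonuclease expression to create double-strand breaks within the integrated reporter.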
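For NHEJ repair efficiency (GFP+ cells) relative to control in this document: compound given one day ahead of doxycycline, which switches on I-SceI endonuclease to cut the chromosomally integrated reporter and create DSBs.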

Row | Compound | NHEJ repair efficiency (log10) [1] | HR repair efficiency (log10) [2]
1 | Oc1cc(O)c2cc(O)c(-c3ccc(O)c(O)c3)[o+]c2c1 [Cyanidin Chloride] | -0.0642 | 0.00943
2 | O=C(CCc1ccc(O)cc1)c1c(O)cc(O)cc1O[C@@H]1OC(CO)[C@@H](O)[C@@H](O)C1O (stereo not given in full) [Phloridzin] | -0.0404 ± 0.071 | 0.0182 ± 0.039
3 | C=C(CC[C@@H](C(=O)O)[C@H]1[C@H](O)C[C@@]2(C)C3=C(CC[C@]12C)[C@@]1(C)CC[C@H](OC(C)=O)C(C)(C)[C@@H]1CC3)C(C)C [Pachymic Acid] | -0.118 | 0.0591
4 | COc1cc2c(cc1OC)[C@@H](Cc1ccc(Oc3cc(C[C@@H]4c5cc(OC)c(OC)cc5CCN4C)ccc3O)cc1)N(C)CC2 [Dauricine] | -0.0332 | -0.294
5 | CC1(C)C=Cc2c(ccc3c2OC[C@@H](c2ccc(O)cc2O)C3)O1 [Glabridin] | -0.0493 | -0.0637
6 | N[C@@H](Cc1ccc(O)c(O)c1)C(=O)O [Levodopa] | 0.0328 | 0.0905
7 | OC[C@H]1O[C@H](OC[C@H]2O[C@@H](O[C@@H]3OC=C[C@H]4[C@H](O)[C@@H]5O[C@]5(CO)[C@@H]34)[C@H](O)[C@@H](O)[C@@H]2O)[C@H](O)[C@@H](O)[C@H]1O [Rehmannioside A] | 0.0412 | -0.0566
8 | COc1ccc(/C=C/C(=O)O)cc1O [Isoferulic acid] | 0.104 | -0.0013
9 | COc1ccc(/C=C/C(=O)O)cc1O [Isoferulic Acid] | -0.101 | 0.0607
10 | C[C@@H]1O[C@@H](O[C@@H]2[C@H](O)[C@@H](O)[C@H](O[C@H]3CC[C@@]4(C)C(CC[C@]5(C)C4C=C[C@]46OC[C@@]7(CCC(C)(C)CC74)[C@@H](O)C[C@]65C)C3(C)C)O[C@@H]2CO[C@@H]2O[C@H](CO)[C@@H](O)[C@H](O)[C@H]2O)[C@H](O)[C@H](O)[C@H]1O (stereo not given in full) [Saikosaponin c] | -0.0431 | -0.104
11 | COc1cc2c(c(OC)c1OC)-c1c(cc3c(c1OC)OCO3)C[C@H](C)[C@@](C)(O)C2 [Schizandrol B] | -0.0319 | -0.132
12 | C[C@@H]1CC[C@@]2(OC1)O[C@H]1C[C@H]3[C@@H]4CC[C@H]5C[C@@H](O)CC[C@]5(C)[C@H]4CC[C@]3(C)[C@H]1[C@@H]2C [Tigogenin] | 0.0196 | 0.0468
13 | CN[C@@H](C)[C@H]1[C@H](O)C[C@@]2(C)[C@@H]3CC[C@H]4C(C)(C)[C@@H](NC)CC[C@@]45C[C@@]35CC[C@]12C [Cyclovirobuxine D] | -0.023 | 0.0389
14 | C=C(C)[C@@H]1CC[C@]2(C(=O)O[C@@H]3O[C@H](CO[C@@H]4O[C@H](CO)[C@@H](O[C@@H]5O[C@@H](C)[C@H](O)[C@@H](O)[C@H]5O)[C@H](O)[C@H]4O)[C@@H](O)[C@H](O)[C@H]3O)CC[C@]3(C)[C@H](CC[C@@H]4[C@@]5(C)CC[C@H](O[C@@H]6OC[C@H](O)[C@H](O)[C@H]6O[C@@H]6O[C@@H](C)[C@H](O)[C@@H](O)[C@H]6O)[C@@](C)(CO)[C@@H]5CC[C@]43C)[C@@H]12 [Anemoside B4] | -0.0464 | 0.0526
15 | CC(CC(=O)C[C@@H](C)[C@H]1CC(=O)[C@@]2(C)C3=C(C(=O)[C@@H](O)[C@]12C)[C@@]1(C)CC[C@H](O)C(C)(C)[C@@H]1C[C@@H]3O)C(=O)O (stereo not given in full) [Ganoderic Acid G] | 0.055 | 0.106
16 | COc1ccc(-c2cc(=O)c3c(O)cc(O)c(-c4cc(-c5cc(=O)c6c(O)cc(OC)cc6o5)ccc4OC)c3o2)cc1 [Sciadopitysin] | 0.0652 | 0.234
17 | O=C1C[C@@H](c2ccc(O[C@@H]3O[C@H](CO)[C@@H](O)[C@H](O)[C@H]3O)cc2)Oc2cc(O)ccc21 [Liquiritin] | -0.084 | -0.0906
18 | COc1c2c(cc3oc(C)cc(=O)c13)O[C@H](C(C)(C)O)C2 [5-O-Methylvisamminol] | -0.159 | -0.14
19 | O=C(/C=C/c1ccc(O)c(O)c1)OC1(C(=O)O)C[C@@H](O)C(O)[C@H](O)C1 (stereo not given in full) [1-Caffeoylquinic Acid] | -0.0477 | 0.0171
20 | COc1cc(-c2oc3cc(O)cc(O)c3c(=O)c2O[C@@H]2O[C@H](CO)[C@@H](O)[C@H](O)[C@H]2O)ccc1O [Isorhamnetin-3-O-Glucoside] | -0.0722 | -0.00603
21 | COc1cc(C2Oc3ccc(C4Oc5cc(O)cc(O)c5C(=O)C4O)cc3OC2CO)ccc1O (stereo not given) [Iso-Silybin] | -0.138 | -0.241
22 | COc1cc(CCC(C)=O)ccc1O [Zingerone] | 0.275 | 0.257
23 | O=c1ccc2ccc(O)cc2o1 [Umbelliferone] | 0.115 | 0.269
24 | O=c1c(-c2ccc(O[C@@H]3O[C@H](CO)[C@@H](O)[C@H](O)[C@H]3O)cc2)coc2cc(O)cc(O)c12 [Sophoricoside] | 0.185 | 0.0013
25 | O=C(O)Cc1c(C=CC(=O)OC(Cc2ccc(O)c(O)c2)C(=O)O)ccc(O)c1O (stereo not given) [Salvianolic Acid D] | -0.0658 | 0.105
